# The entries come from a sample that favours hits as a whole.
# GBA enhancer = increases beta-glucosidase activity in Gaucher fibroblasts; L444P Gaucher fibroblasts, 4-MU-glucoside fluorescence, 3 days; activation, % at 10 µM; 30,000 compounds, 0.44% hits; AID 784; in the data active means activation above about 65%;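 further: 0% = vehicle wells and 100% = positive control wells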
# Target sequence (P04062 whole entry L483P): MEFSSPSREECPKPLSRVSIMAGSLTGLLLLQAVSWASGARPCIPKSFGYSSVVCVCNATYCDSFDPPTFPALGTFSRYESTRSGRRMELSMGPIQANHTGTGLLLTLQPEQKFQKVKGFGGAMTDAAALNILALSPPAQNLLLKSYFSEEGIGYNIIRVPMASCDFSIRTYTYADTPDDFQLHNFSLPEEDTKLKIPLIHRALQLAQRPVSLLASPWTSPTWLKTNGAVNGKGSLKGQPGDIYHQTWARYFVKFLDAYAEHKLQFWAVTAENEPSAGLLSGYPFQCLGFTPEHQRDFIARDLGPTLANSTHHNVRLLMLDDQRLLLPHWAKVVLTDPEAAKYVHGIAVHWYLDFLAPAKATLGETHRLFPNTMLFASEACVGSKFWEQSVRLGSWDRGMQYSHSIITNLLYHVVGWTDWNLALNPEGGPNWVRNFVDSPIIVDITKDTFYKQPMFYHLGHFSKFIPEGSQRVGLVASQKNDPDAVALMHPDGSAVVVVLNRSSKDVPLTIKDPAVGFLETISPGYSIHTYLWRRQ
# Starred values were filed as active, the others as inactive.
SMILES,GBA enhancer
Cc1cc(C)nc(-n2nc(C)cc2NC(=O)c2cc(=O)c3ccccc3o2)n1,10.7
CCN(CC)S(=O)(=O)c1ccc2oc(C(=O)NCc3ccc(F)cc3)c(C)c2c1,-53.6
O=C(CCCNS(=O)(=O)c1cccc2nsnc12)NCCc1ccccc1,2.6
CC1=C(C(=O)Nc2ccccc2)C(c2ccncc2)n2nnnc2N1 (centres undefined),-5.8
Cc1cccc(OC(C)C(=O)N(Cc2cccs2)C2CCS(=O)(=O)C2)c1C (centres undefined),5.6
O=C(Nc1cccc(Cl)c1)Nc1nccs1,-49.4
Cc1cc(Cl)ccc1OC(C)C(=O)Nc1ccccc1N1CCOCC1 (centres undefined),-28.1
CCCS(=O)(=O)N1CCC(C(=O)N2CCOCC2)CC1,-11.0
CCN(CC)C(=O)CSc1nnc(-c2ccco2)n1Cc1ccco1,-7.6
CCOc1cc2[nH]c(=O)n(CCCCCC(=O)NCc3ccc4c(c3)OCO4)c(=O)c2cc1OCC,-23.0
CN1CCC(OC(=O)COc2ccc(C(C)(C)C)cc2)CC1,-32.9
O=C(CCCn1c(=S)[nH]c2cc3c(cc2c1=O)OCO3)N1CCN(c2ccc(F)cc2)CC1,-21.0
COCCN(C(=O)Cn1nnc2ccccc21)C(C(=O)NC1CCCC1)c1cc(OC)ccc1OC (centres undefined),12.5
CCOC(=O)c1c(C)n(C)c2ccc(OCC(O)Cn3nc(C)c(Br)c3C)cc12 (centres undefined),-18.2
O=S(=O)(NC1c2cccc3cccc(c23)C1N1CCNCC1)c1ccccc1 (centres undefined),74.1*
COc1ccc(NS(=O)(=O)c2cccc3cccnc23)cc1,-18.6
COc1ccc2cc3cc(C(=O)NCCN4CCN(Cc5ccccc5)CC4)oc3nc2c1,22.1
COc1ccc(CCNC(=O)CN2C(=O)c3ccccc3S2(=O)=O)cc1,6.3
Cc1c(Cl)cccc1N(CC(=O)O)S(C)(=O)=O,87.6*
CN(C)c1ccc(-c2nc3ccccc3n2C)cc1,80.7*
COc1ccc(C)cc1NC(=O)CN1CCN(S(=O)(=O)c2ccc(C(C)C)cc2)CC1,20.9
CC(=O)c1cnc(Nc2nc(C)c3cccc(C)c3n2)nc1C,-29.0
Cc1nc(SCC(=O)Nc2ccc3c(c2)OCCO3)c2oc3ccccc3c2n1,149.1*
COc1ccc2cc3cc(C(=O)NCCCN4CCOCC4)oc3nc2c1,10.8
COc1ccc(CN(C(=O)CSc2nnc(-c3ccccc3F)o2)c2ccc(F)cc2)cc1,-6.8
SMILES,GBA enhancer
Cc1ccc(NS(=O)(=O)c2cc(C(=O)N3CCOCC3)ccc2C)cc1C,-10.7
COc1ccc2cc3cc(C(=O)NCCc4ccc(OC)c(OC)c4)oc3nc2c1,-50.5
CC1=C(C(=O)Nc2cccnc2)C(c2ccncc2)n2nnnc2N1 (centres undefined),69.9*
CCCCN(CC)CCCNC(=O)c1cc2cc3ccc(OC)cc3nc2o1,123.2*
CC12CCC(C(=O)N3CCN(C(=O)C45CCC(C)(C(=O)O4)C5(C)C)CC3)(OC1=O)C2(C)C,-7.7
CCCCN(C)C(=O)CCCCn1c(=O)[nH]c2cc(OCC)c(OCC)cc2c1=O,68.5*
CCOC(=O)c1ccccc1NC(=O)c1cn(CC)c2nc(C)ccc2c1=O,3.7
COC(=O)Cn1cnc2c(C#N)c3n(c2c1=O)CCCCC3,-11.3
CN(C)CCNC(=O)c1cc2cc(Br)ccc2oc1=O,-4.4
COc1cc(NC(=O)CSc2nnc(C)s2)cc(OC)c1,-22.2
Cn1c(=O)c2c(-c3ccccc3)n(-n3cnnc3)cc2n(C)c1=O,8.7
COC(=O)C1=C(NC(=O)c2cccc(C)c2)CCS1,-11.4
O=S(=O)(NC1CC1)c1cccc(S(=O)(=O)N2CCCC2)c1,-16.7
Cn1c(=O)c2cc(S(=O)(=O)NCCC(=O)NCCc3ccc(Cl)cc3)ccc2n(C)c1=O,-13.8
O=C(CCNS(=O)(=O)c1cccc2nsnc12)NC1CCN(Cc2ccccc2)CC1,85.7*
C=CCN(C(=O)Cn1nnc2ccccc21)C(C(=O)NCCOC)c1ccc(OC)cc1OC (centres undefined),93.0*
CCC(=O)N1CCc2cc(S(=O)(=O)CCC(=O)NCc3ccc4c(c3)OCO4)ccc21,36.4
CCCn1c(C)nc2c(c1=O)c1nc3ccccc3nc1n2-c1ccc2c(c1)OCCO2,-23.3
CC(C)(C)NC(=O)CSc1nnc(-c2ccco2)n1Cc1ccco1,78.3*
Cc1cc2c(C)cc(=O)oc2c2c1NCCC2,75.7*
CCN(CC)S(=O)(=O)c1ccc(NC(=O)C(OC)c2ccccc2)cc1 (centres undefined),-19.1
Cc1ccc(C(=O)CSc2nnc(-c3cccnc3)n2N)cc1,-20.0
CCN(CC)C(=O)N1CCC(NC(=O)c2ccc(C(C)(C)C)cc2)CC1,-22.8
O=C(NC(C(=O)c1ccccc1)n1ccc(=O)[nH]c1=O)c1ccccc1 (centres undefined),-24.2
CC1CCCN(C(=O)C2CCN(CC3CC=CCC3)CC2)C1 (centres undefined),-1.5
SMILES,GBA enhancer
COc1ccc(S(=O)(=O)C(C#N)c2nc3ccccc3nc2N2CCCCC2)cc1 (centres undefined),96.5*
Cc1cc(C)n(C(=O)c2ccc(S(=O)(=O)NCC3CCCO3)cc2)n1 (centres undefined),4.9
CCOC(=O)N1CCN(C(=O)c2ccc(Cn3c(=S)[nH]c4cc5c(cc4c3=O)OCO5)cc2)CC1,-13.8
CCCN(CCC)CCCNC(=O)c1cc2cc3ccc(OC)cc3nc2o1,47.6
O=S(=O)(NC1c2cccc3cccc(c23)C1N1CCN(CCO)CC1)c1ccccc1 (centres undefined),-22.0
CN(CC(=O)NCc1ccco1)S(=O)(=O)c1ccc2c(c1)n(C)c(=O)c(=O)n2C,-11.2
COc1ccccc1C(=O)N(Cc1cccs1)C1CCS(=O)(=O)C1 (centres undefined),-21.2
Cc1cccn2c(=O)c3cc(C(=O)N4CCN(c5ccccc5)CC4)n(C)c3nc12,7.3
COc1cccc(-n2c(SCC(=O)OC(C)C)nnc2-c2cccnc2)c1,-40.9
Cc1cnc(-c2nnc(N(C)C(=O)c3ccncc3)s2)cn1,-2.4
C=CCOc1ccc(CNc2nn[nH]n2)cc1,-16.6
CCS(=O)(=O)N1Cc2ccccc2CC1C(=O)OCC(=O)Nc1ccc(C)cc1 (centres undefined),-5.1
CCOC(=O)SC1=N/C(=C\c2ccc(N(C)C)cc2)C(=O)S1,10.2
COC(=O)C1CCC(C)(C(=O)Nc2ccccc2)C1(C)C (centres undefined),5.0
Cc1cc(-c2nnc(SCC(=O)NC3CCCC3)o2)no1,-13.8
COc1cccc(NC(=O)C2CCCN2C(=O)Nc2cccc(F)c2)c1 (centres undefined),-37.6
O=C1Nc2cc3c(cc2Sc2ccccc21)OCCO3,-3.7
O=C(c1ccc2c(c1)OCO2)N(c1ccc(Cl)cc1)C1C=CS(=O)(=O)C1 (centres undefined),3.3
CCSc1nnc(NC(=O)CSc2nc3c(c(=O)n2-c2ccccc2OC)SCC3)s1,16.4
Cc1ccc(N2C(=O)Nc3ccc(Br)cc3C2(O)C(=O)NCCCN(C)C)cc1C (centres undefined),119.4*
Cc1cc(=O)oc2cc3c(cc12)OCCN3,13.6
Cc1ccc(N(C(C)C(=O)O)S(=O)(=O)c2c(C)n[nH]c2C)cc1 (centres undefined),7.8
CCCn1c(SCC(=O)NCCc2ccccc2)nnc1-c1cccnc1,-11.2
Clc1ccc(SCCCCn2ccnc2)cc1,-25.5
CCOc1ccccc1-n1c(SCC(N)=O)nnc1-c1ccc(O)cc1,115.7*
